The values below come from PubChem BioAssay AID455 (Sanford-Burnham Center for Chemical Genomics, 2006).

Screen size: about 10,000 compounds; about 20 (0.2%) were called active. The sample holds actives, similar compounds and a random draw of the others, so the mix is not that of the screen. A number with no mark means an inactive call.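 Rule for the calls: active = a compound raising TNF-alpha-driven VCAM-1 surface staining, with its hit status upheld on visual or statistical review; inactive = the rest, including hits rejected on review.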

A short description of the assay: boosters of cytokine-driven VCAM-1 levels – cell-based, plate reader, pooled HUVEC, TNFa stimulus (AID 455).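 For augmentation: 0% = TNFa plus DMSO wells and 100% = a visually confirmed top hit.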 The conditions noted are these: HUVEC TNFa-induced VCAM-1 immunofluorescence; active compounds read high, 100% set by best visually verified hit,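 tested at 5 µM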.
Regarding `COC(=O)Cc1c(C)c2ccc(OCC(=O)N3CCOCC3)cc2oc1=O`, the augmentation entry was “inactive”. With `COc1ccc(NC(=O)c2ccco2)cc1NC(=O)c1cccs1` the entry was “inactive”; with `COc1ccccc1-c1nc(SCc2ccccn2)n[nH]1`, “inactive”. `CCOC(=O)c1ccc(N(CC(=O)NC2CCCC2)C(=O)CNC(=O)c2ccco2)cc1`: the augmentation entry was “inactive”.

As for `COc1cc2[nH]c(=O)c(C(=O)NCCCN3CCCCC3)c(O)c2cc1OC`, the augmentation result is “inactive”. Consider `C=CCn1c(=O)[nH]c2cc(C(=O)N3CCN(c4cc(C)ccc4C)CC3)ccc2c1=O`, for which the augmentation result is “inactive”.

In the case of `COc1ccc(S(=O)(=O)NCCOc2ccccc2)cc1OC`, the augmentation entry is “inactive”.

As for `COc1ccc(CN2C(=O)c3ccccc3C2C(=O)NC2CCCC2)c(OC)c1` (configuration not stated), the augmentation result was “inactive”.

For the compound `CCn1c(=S)ccc2ccc(OC)cc21`, the augmentation result is “inactive”. As for `O=C(CSc1nnc2ccccn12)NCCN1C(=O)CSC1=O`, the augmentation entry is “inactive”. With `COc1ccc(NC(=O)CSc2nnc(Cc3cccn3C)n2-c2ccc(F)cc2)cc1` the entry was “inactive”; with `CCC(=O)N1CCc2cc(S(=O)(=O)CCC(=O)Nc3c(C)n(C)n(-c4ccccc4)c3=O)ccc21`, 70.3% (active).

Regarding `C=CCn1c(-c2ccc(OC)cc2)nc2ccccc21`, the augmentation entry was “inactive”.

As for `COc1ccc(-c2nnc(SCC(=O)NC(C)c3ccccc3)o2)cc1` (configuration not stated), the augmentation entry was “inactive”.

As for `O=C(c1ccccc1)c1ccc2nc[nH]c2c1`, the augmentation result was “inactive”. With `O=C(Nc1nc(-c2ccc(S(=O)(=O)N3CCCCCC3)cc2)cs1)c1cccs1` the entry was “inactive”; with `COc1cc(NC(=O)C2CCCN2S(=O)(=O)c2cccc3cccnc23)cc(OC)c1OC` (configuration not stated), “inactive”.

With `O=c1c2cn[nH]c2nc(SCc2ccc3c(c2)OCCO3)n1-c1ccccc1`, the augmentation entry was “inactive”. With `COCCn1c(-c2ccc(OC)c(OC)c2)nc2ccccc21` the figure was 100% (active); with `Cc1cccc(NC(=O)CC2CCC2)c1`, “inactive”. In the case of `CCCCn1nnc(NC(=O)c2cc3ccccc3o2)n1`, the augmentation result is “inactive”. With `COC(=O)C1C2C=CC3(CN(CC4CCCO4)C(=O)C13)O2` (configuration not stated) the entry was “inactive”; with `Cc1ccc2cc3cc(C(=O)NCCN4CCOCC4)oc3nc2c1`, “inactive”. With `CCc1nc(N[C@@H](Cc2c[nH]c3ccccc23)C(=O)O)c2oc3ccccc3c2n1` the entry was “inactive”. Take `CC(=O)Nc1cc(N2C(=O)CCC2=O)ccc1Cl`: the augmentation result is “inactive”.

As for `CCCCSc1nnc([C@H](C)NC(=O)OC(C)(C)C)o1`, the augmentation entry was “inactive”. As for `O=C(CN1CCN(Cc2ccc(F)cc2Cl)C1=O)NCCCN1CCOCC1`, the entry is “inactive”; as for `COc1cc(-c2nc(S(=O)(=O)c3ccccc3)c(N3CCOCC3)o2)cc(OC)c1OC`, “inactive”; as for `Nc1nc(N2C(=O)C3CC=CCC3C2=O)nn1-c1ccccc1` (configuration not stated), “inactive”. With `CCCCC(NS(=O)(=O)c1ccc(OC)cc1)C(=O)O` (configuration not stated) the figure was 66.3% (active); with `O=C(O)CCC(=O)c1c[nH]c2ccccc12`, “inactive”; with `COCc1nnc(SCC(=O)NC(C)c2ccccc2)n1-c1ccccc1` (configuration not stated), “inactive”. For `CCOC(=O)c1[nH]c2ccccc2c1NC(=O)C(CC)CC`, the augmentation entry is “inactive”. For `CCOC(=O)c1c(NC(=O)Cn2c(=O)oc3ccccc32)oc(C)c1C(C)=O`, the augmentation entry is “inactive”. With `Cc1cc(NC(=O)CCCN2C(=O)c3cccnc3C2=O)no1` the figure was 50.9% (active); with `COCCn1c(CN2CCN(c3cccc(Cl)c3)CC2)nc2c1c(=O)n(C)c(=O)n2C`, “inactive”.

Turning to `CC(=O)N1C(=O)C2(C(C#N)=C(N)Oc3cc(C)oc(=O)c32)c2ccccc21` (configuration not stated), the augmentation result was “inactive”. Take `COc1ccc(-c2noc(C3CCCN(C(=O)CCc4ccccc4)C3)n2)cc1` (configuration not stated): the augmentation result is “inactive”. As for `Cc1csc(NC(=O)c2ccccc2C(=O)O)n1`, the entry is “inactive”; as for `COc1ccc2nc(NC(=O)c3ccoc3C)sc2c1`, “inactive”; as for `c1cncc(-c2nc3c4ccccc4nc(N4CCC(N5CCCCC5)CC4)n3n2)c1`, “inactive”. With `COc1ccc(CCn2c(-c3ccco3)nc3nc4ccccc4nc32)cc1` the entry was “inactive”; with `C=CCSc1n[nH]c(-c2ccc(OC)cc2)n1`, “inactive”. As for `O=C1CCCN1Cc1ncnn1-c1ccccc1`, the entry is “inactive”. Turning to `CCOC(=O)CN1C2=NCCN2c2ccccc21`, the augmentation entry was “inactive”.

In the case of `c1ccc(Cn2nnnc2C(c2cccs2)N2CCSCC2)cc1` (configuration not stated), the augmentation result is “inactive”. As for `COc1ccccc1C(O)P(=O)(OC(C)C)c1ccc(N(C)C)cc1` (configuration not stated), the entry is “inactive”. With `Cc1ccc(S(=O)(=O)NC(=O)c2cc(C)n(CCCn3ccnc3)c2C)cc1` the entry was “inactive”.

As for `COc1ccc(C(=O)CN2C3=NCCCN3c3ccccc32)cc1OC`, the augmentation is 71.2% (active). With `COc1ccc(C(=O)N2CCCc3ccccc32)cc1` the entry was “inactive”; with `Cc1ccc2[nH]c(=O)c(C(c3nnnn3CCc3ccccc3)N3CCOCC3)cc2c1` (configuration not stated), “inactive”. As for `CC(=O)SCCC(=O)Nc1ccccc1`, the entry is “inactive”; as for `CCOC(=O)NC(c1ccccc1)C1CCCCC1=O` (configuration not stated), “inactive”; as for `CCOC(=O)CSc1nnc(CNC(=O)c2ccc(S(=O)(=O)N3CCCC3)cc2)n1C`, “inactive”.

In the case of `COc1ccc(S(=O)(=O)NCc2ccc(C(=O)O)cc2)cc1`, the augmentation result is “inactive”.

As to `COc1ccc(S(=O)(=O)NCCCN2CCOCC2)c2ccccc12`, the augmentation result is “inactive”. With `COc1cccc(NC(=O)CSc2nnc(-c3cccs3)n2C)c1` the entry was “inactive”. For the compound `CC(=O)c1ccccc1NS(=O)(=O)c1c(C)nn(-c2ccccc2)c1C`, the augmentation result is “inactive”. With `COC(=O)c1ccc(CNC(=O)CSc2nc3sc(C)c(C)c3c(=O)n2C)o1` the entry was “inactive”.

In the case of `CC(C)(C)c1ccc(OCC(=O)O)cc1`, the augmentation result is “inactive”. On to `CCCCN(CCCC)C(=O)CN(C)S(=O)(=O)c1ccc2c(c1)n(C)c(=O)c(=O)n2C`, for which the augmentation entry is “inactive”. As for `Cn1c(=O)cc(SCC(=O)NCc2cccnc2)c2ccccc21`, the entry is “inactive”; as for `O=C(C1CC1)N1CCc2cc(Br)cc(S(=O)(=O)N3CCOCC3)c21`, “inactive”. As for `Cc1ccc(C)c(N2CCN(C(=O)c3ccc(CS(=O)(=O)c4ccccc4C)o3)CC2)c1`, the entry is “inactive”. With `S=C(c1ccc(N2CCOCC2)cc1)N1CCCCC1` the entry was “inactive”; with `COc1ccc(C(=O)Nc2nc(C)c(C(=O)N(C)C)s2)cc1OC`, “inactive”.

Consider `Cn1c(Cc2ccccc2)nnc1SCC(=O)c1ccc(Br)s1`, for which the augmentation entry is “inactive”. With `Cc1nnc(NC(=O)CSc2nc3c(c(=O)n2C)SC(C)C3)s1` (configuration not stated) the entry was “inactive”. With `O=c1cc(NCc2ccccc2)nc2n1CCCS2` the entry was “inactive”; with `CCOC(=O)c1[nH]c(C)c(C(=O)Nc2ccc(Cl)cc2)c1C`, “inactive”; with `CCc1cc2ccc(C)cc2nc1SCC(=O)N1CCN(C(=O)c2ccco2)CC1`, “inactive”. In the case of `c1ccc2nc(-c3nc4ccccc4[nH]3)ccc2c1`, the augmentation result was “inactive”. With `CCOc1cc(N2CCOCC2)c(OCC)cc1NC(=O)CSc1cccc[n+]1[O-]` the entry was “inactive”. As for `CCCc1ccc(C(C)NC(=O)c2cnccn2)cc1` (configuration not stated), the entry is “inactive”; as for `Cc1cccc(C(=O)N2CCN(C(=O)c3cccc(C)c3)C(C)C2)c1` (configuration not stated), “inactive”; as for `COc1ccc(-c2nnc(SCC(=O)NC(=O)NCc3ccco3)o2)cc1`, “inactive”. With `CCCc1[nH]nc2c1C(c1cccc(OC(=O)c3ccco3)c1)C(C#N)=C(N)O2` (configuration not stated) the entry was “inactive”; with `CN(C)c1ccc(C2C3=C(CCCC3=O)OC3=C2C(=O)CCC3)cc1`, “inactive”; with `CSc1nc2c(ccc3ccccc32)o1`, “inactive”. Regarding `Cc1ccc(Br)cc1S(=O)(=O)N1CCN(c2ccccc2)CC1`, the augmentation entry is “inactive”. As for `O=C(CSc1nnnn1-c1ccccc1)Nc1ccc(Cl)cc1`, the augmentation result was “inactive”. With `FC(F)Sc1nnc(-c2cccs2)n1-c1ccccc1` the entry was “inactive”; with `CCC(=O)N1CCc2cc(S(=O)(=O)CCC(=O)Nc3nc(C)cs3)ccc21`, “inactive”; with `COC(=O)c1ccc(CSc2nc(-c3ccc(OC)cc3)nc3c2c(=O)n(C)c(=O)n3C)o1`, “inactive”. As for `CC(=O)Nc1ccc(Cl)cc1C(=O)O`, the entry is “inactive”.

As to `Cc1ccc(CN2C(=O)CCC2C(=O)NCC2CCCO2)cc1` (configuration not stated), the augmentation result was “inactive”. With `CCCSc1nnc(N2C(=O)CC(c3ccsc3)C3=C2CCCC3=O)s1` (configuration not stated) the entry was “inactive”. In the case of `COC(=O)c1ccc2c(c1)C(=O)N(C1CCCCC1)C2=O`, the augmentation result is “inactive”. Consider `CCN1CCN(c2nc(C)nc3c2sc(=S)n3C)CC1`, for which the augmentation entry was “inactive”. As for `CCN(CC)CCCNS(=O)(=O)c1ccc(OC)cc1`, the entry is “inactive”; as for `CC(C)n1nc(C(=O)Nc2nc3ccc(S(C)(=O)=O)cc3s2)c2ccccc2c1=O`, “inactive”. As for `O=C(Cn1c(NCCO)nc2ccccc21)c1ccccc1`, the augmentation result was “inactive”. On to `COc1cccc(CNC(=O)C2CCN(S(=O)(=O)c3ccc(F)cc3)CC2)c1`, for which the augmentation entry is “inactive”. In the case of `Cc1ccnc(SCCn2c(N3CCCCC3)nc3c2c(=O)n(C)c(=O)n3C)n1`, the augmentation entry was “inactive”. As for `Cc1cccnc1NC(=O)CCCN1C(=O)c2ccccc2C1=O`, the entry is “inactive”. With `CCOC(=O)C1=C(C)NC2=C(C(=O)CC(C)(C)C2)C1c1ccc(N(C)C)cc1` (configuration not stated) the entry was “inactive”. With `CCN(CC)c1ccc2c(C)c(-c3ccc(N)cc3)c(=O)oc2c1` the entry was “inactive”; with `Cc1cc(C)nc(N2CCCC(C(=O)Nc3nc4ccc(S(C)(=O)=O)cc4s3)C2)n1` (configuration not stated), “inactive”; with `COc1ccc(S(=O)(=O)Nc2ccc(S(=O)(=O)N3CCCCC3)cc2)cc1OC`, “inactive”. In the case of `CCOc1ccccc1N1C(=O)CC(Sc2ncccc2C(=O)O)C1=O` (configuration not stated), the augmentation result was “inactive”. As for `CCOC(=O)C1CN(S(=O)(=O)c2ccc(C)cc2)CCN1S(=O)(=O)c1ccc(C)cc1` (configuration not stated), the entry is “inactive”; as for `CCOC(=O)N1CCN(C(=O)COc2ccc(Br)cc2Cl)CC1`, 61.2%. With `CC(O)c1nc2ccccc2n1C1CCCCC1` (configuration not stated) the entry was “inactive”. As for `COc1ccc(-c2noc(CN3CCC(Cc4ccccc4)CC3)n2)cc1`, the figure is 30.2%; as for `N#CCCNCC1(c2ccccc2)CCCC1`, “inactive”.

For `CC1=C(C(=O)OC2CCCC2)C(c2ccc(C)o2)C2=C(CC(c3cccs3)CC2=O)N1` (configuration not stated), the augmentation entry is “inactive”. With `CC(C)NC(=O)CSc1nc2ccccc2n1-c1ccccc1` the entry was “inactive”; with `O=c1oc2c3c4c(cc2cc1-c1nc2ccccc2[nH]1)CCCN4CCC3`, 100% (active); with `Cc1nc2cc(-n3ccc(=O)cc3)ccc2n1-c1ccccc1`, “inactive”. As for `CCOC(=O)C1C2C=CC3(CN(Cc4ccco4)C(=O)C13)O2` (configuration not stated), the augmentation result was “inactive”. On to `COc1ccccc1NC(=O)NC(N)=O`, for which the augmentation entry is “inactive”. With `CCN(CC)c1ccc2cc(NC(=O)CCC(=O)O)c(=O)oc2c1` the entry was “inactive”.
